Experimental data published in ChEMBL document CHEMBL4513216, “Probing the Open Global Health Chemical Diversity Library for Multistage-Active Starting Points for Next-Generation Antimalarials” (ACS Infect Dis, 2020).
The whole screen tested about 69,000 compounds, of which about 8,600 (12%) showed an effect of 50% or more. Many of the other results were omitted from the sample, so strong results are more common in it than they were.

Each molecule was assayed on Plasmodium berghei (assay: Screen against P. berghei liver stage (PbLuc), transformed with Luciferase, at 10uM). Conditions: tested at 10 uM.
Format: functional, HepG2

SMILES | INHIBITION
CCc1nc(CN(C)C2CCN(CCOc3ccccc3)C2)no1 (stereo not given) | -0.219%
Cc1ccc(OCc2nc(CNCCn3cccn3)cs2)cc1 | -24.1%
CN(C)c1ncc(CNC2CC(=O)N(CCc3cccc(Cl)c3)C2)s1 (stereo not given) | 53.9%
O=C(NCCn1ccnc1)C1COCC(=O)N1Cc1ccccc1 (stereo not given) | 66.1%
CCOC(=O)[C@]12CCCN(Cc3nccs3)C[C@H]1CN(C(C)=O)C2 | -1.64%
COC(=O)c1sccc1S(=O)(=O)N1CCc2c(ncnc2N(C)C)C1 | 58.1%
O=C(CN1CCCC1=O)N1CCC(O)(Cn2ccc3ccncc32)CC1 | 7.52%
Cc1nc(CNCc2cccnc2Oc2ccc(C)c(F)c2F)c[nH]1 | 75.3%
CNc1nc(C(=O)N2CCN(c3cc(C)nc(C)c3)CC2)cs1 | 34.9%
COc1ccc(C(=O)C2CCCN(Cc3ccon3)C2)c(OC)c1 (stereo not given) | 47.7%
CC(C)N(C)CC(=O)Nc1ccc(-n2ccc(C(N)=O)n2)cc1 | 49.3%
O=C1CC2(CCSC2)C(=O)N1Cc1coc(-c2ccc(F)cc2)n1 (stereo not given) | -19.7%
O=C(CSCC1CC1)N1CCC2(CCCN(C3CCOCC3)C2=O)C1 (stereo not given) | 1.48%
CC(=O)N1CCN(c2cc(C3CCNCC3)ccn2)CC1 | 7.19%
CN(Cc1cccnc1)[C@@H]1CN(Cc2ccccn2)[C@@H]2CCCO[C@H]12 | 30.3%
Fc1ccccc1-c1noc2c1CN(CCN1CCOCC1)CC2 | 34.5%
COCCC1(C(=O)O)CCCN(CCc2ccccc2)C1 (stereo not given) | 31.6%
CCn1cncc1C1CC(=O)Nc2c1c(C)nn2-c1ccc(C)cc1 (stereo not given) | 42%
CNC(=O)CN1CCOCC2(C1)CN(C(=O)CC(C)C)CCO2 (stereo not given) | -3.52%
CC(C)CN1C(=O)CO[C@@H]2CN(C(=O)NC(C)C)C[C@H]21 | 70.4%
O=C1CN(Cc2occc2C(=O)NCCc2ccc(F)cc2)CCN1 | 8.41%
COc1ccc(C(=O)C2CCCN(Cc3cc(C)n[nH]3)C2)c(OC)c1 (stereo not given) | 68.5%
CCC(O)CN1CCN(C(=O)CN(C)c2ccc(Cl)cn2)CC1 (stereo not given) | 3.03%
CCn1c(C2CCCNC2)nn(CCn2cncn2)c1=O (stereo not given) | -7.13%
CNC(=O)c1sc2ccccc2c1CC1CCCN1Cc1cnc(C)s1 (stereo not given) | 24.69%
Cc1ccc(-c2cc(CN3CCOC(Cn4cncn4)C3)on2)cc1 (stereo not given) | 24.6%
CC(C)CCN1CCC2(CNS(=O)(=O)c3cccnc3O2)C1 (stereo not given) | 67.3%

SMILES | INHIBITION
Cc1nnc([C@@]23CCO[C@@H]2CCN(Cc2scnc2C)C3)o1 | 10.4%
Cc1cc(O)nc(C2CCN(C(=O)CO)CC2)n1 | 30.55%
NCC1CCC(c2c(C(=O)NCCO)sc3ccccc23)CC1 (stereo not given) | -11.4%
CN(C)[C@@H]1CCN(C(=O)c2cccc(C#N)c2)[C@H]1Cc1cnn(C)c1 | 27.6%
CC(C)n1ccc2cc(C(=O)Nc3nc[nH]n3)ccc21 | -22.4%
CCOCc1ccc(CNc2nc(OC)ncc2Cl)cc1 | 35.4%
CCc1[nH]c2c(CNc3nc(C)cc(NC)n3)cc(C)cc2c1C | 85.1%
COc1cccc(C(C)Nc2ncnc3c2NC(=O)CN3)c1 (stereo not given) | 45.8%
O=C(NC1CCCCC1)N1CCC(n2cc3[nH]cccc-3c2=O)CC1 | 36.5%
CNc1nc(C(=O)N2CCCN(c3ccnc(C)c3)CC2)cs1 | -10.6%
O=C(C1CC=CC1)N1CCC2(CCN(Cc3ccccn3)C2=O)C1 (stereo not given) | 17.5%
Cc1nc(C(=O)N2CCCC2c2noc(C)n2)c[nH]1 (stereo not given) | 0.914%
NCc1cccc(-c2cccnc2C(=O)NCCN2CCOCC2)c1 | 25.8%
CC(C)NC(=O)N1CCC2(CC1)CC[C@@]1(C(=O)N(C)C)CN(C)C[C@@H]21 | 67.5%
COc1ccccc1C1(CNCc2ccc([S+](C)[O-])cc2)CC1 (stereo not given) | 1.41%
CS(=O)(=O)c1ncc(CN2CCCC(C(N)=O)C2)n1CC1CCCCC1 (stereo not given) | 0.734%
N#Cc1c(N2CCOCC2)nsc1-c1cccnc1 | -31.3%
CC(CN1CCOCC1)n1cncc1-c1ccc2c(c1)CCCN2C (stereo not given) | -16%
COc1cccc2cc(CNC(=O)N3CCOC(C)(C)C3)oc12 | 33.8%
COCC(=O)N1CCC(O)(CN2CCN(c3ccccc3)CC2)C1 (stereo not given) | 39.7%
COc1ccc(OCCNCCn2cccn2)cc1 | 0.932%
Cc1cc(F)ccc1-c1ccccc1CC1CNCCNC1=O (stereo not given) | 71.2%
CCSc1ccc(NC(=O)N2CCCC2c2ccncc2)cn1 (stereo not given) | 35.2%
CCCC1(CO)CCCN(c2ncccc2F)C1 (stereo not given) | -29.9%
CC(C)CN(CC(=O)O)C(=O)c1ccc(F)cc1 | 17.7%
NC(=O)C(NC(=O)c1cc(Cl)c[nH]1)c1ccccc1 (stereo not given) | 52.8%
O=C(NCc1cc(=O)n2c(n1)CN(CC1CCOC1)CCC2)C1CC1 (stereo not given) | 26.8%

SMILES | INHIBITION
Cn1nccc1-c1cnc2n1CCNC21CCN(C(=O)C2(C)CC2)CC1 | 13.1%
Cc1ccc(C(CNCc2cnn(C(C)C)c2)N2CCOCC2)s1 (stereo not given) | -48.2%
Cc1cccc(C(C(=O)N(C)Cc2ccon2)N(C)C)c1 (stereo not given) | 25.9%
Cc1ccc(-n2nc(C)c3c2NC(=O)CC3c2cnc(N)s2)cc1 (stereo not given) | 62.6%
Cc1cnc(N2CCC3(CC2)CN(Cc2cccs2)CCO3)nc1 | 58.3%
Cc1ccccc1Oc1ncccc1CNC1CCC1 | 28%
FC(F)Oc1ccccc1CNCc1cc(Br)c2c(c1)OCO2 | 58.6%
COCCn1c(CN2CCCCO2)cnc1S(=O)(=O)CC1CCCCC1 | -2.13%
COCCn1ccc2c(C(=O)NC3CN4CCC3CC4)cccc21 (stereo not given) | 63.8%
CC(C)CN1C(=O)CO[C@@H]2CN(C(=O)C3CCOCC3)C[C@H]21 | 11.3%
O=C(CCn1cncn1)NCC(c1ccco1)N1CCCC1 (stereo not given) | -49.5%
Cc1ccc(N2CC[C@H]3OCC[C@@]3(C(=O)NC(C)C)C2)nn1 | 35.1%
O=S1(=O)NCC2(CCN(Cc3ccc(Cl)s3)C2)Oc2ncccc21 (stereo not given) | 30%
O=C(C1CCN(c2nc3nc[nH]c(=O)c3s2)CC1)N1CCCCC1 | 37.4%
CCOCCNC(=O)Nc1cccc(-c2nccn2C)c1 | -21.8%
COc1cc(N2CCCC(CO)(Cc3ccccc3F)C2)ncn1 (stereo not given) | 84.9%
CC(C)n1cc(C(=O)NC2CCS(=O)(=O)C2)c2ccccc2c1=O (stereo not given) | 11.1%
CN(C)c1cc(CNC(=O)NCC2(C)CCCS2)ccn1 (stereo not given) | -15.5%
CC(O)CN1CCc2onc(-c3ccccc3F)c2C1 (stereo not given) | -10.9%
O=C(Cn1c(=O)[nH]c2cn(-c3ccccc3)c(=O)n21)NC1CCCCC1 | -6.61%
c1ccc(Oc2ncccc2CNCc2ccccn2)cc1 | 19.7%
Nc1cc(N2CCCC(Cc3ccc(F)cc3F)(C(=O)O)C2)ncn1 (stereo not given) | 34.4%
CCc1noc(CN2CCC(c3ccnn3CCO)CC2)n1 | -19.4%
CN1[C@H](CN2CCCC2)C[C@@H]2CN(C(=O)c3cnccn3)CC[C@@H]21 | 18.6%
CCNc1ncc(C(=O)N2Cc3nc(C)[nH]c(=O)c3C2)cn1 | 6.94%
CC(C)CN1C(=O)CO[C@@H]2CN(C(=O)[C@H]3CCCO3)C[C@H]21 | 36.4%
CN(C)S(=O)(=O)c1ccc(CNC(=O)C2CC(=O)N(C(C)(C)C)C2)cc1 (stereo not given) | -3.305%

SMILES | INHIBITION
CCOC(=O)[C@]12CCCN(Cc3nccs3)C[C@H]1CN(CCN(C)C)C2 | 15.1%
CC(C)CN1C(=O)CO[C@@H]2CN(C(=O)N(C)C)C[C@H]21 | 29%
Clc1ccc(CN(CCN2CCOCC2)Cc2cccnc2)c(Cl)c1 | -49.4%
c1ccc(OCc2noc(CN3CCN(C4CCCC4)CC3)n2)cc1 | 40.9%
O=C(NC1CCCCC1)N1CCC(n2cc(-c3ccccn3)nn2)CC1 | 83.5%
N#Cc1ccc(N2CCC(OC3CCOCC3)CC2)cc1Cl | 57%
COC1(CNC(=O)NCCc2ccccc2)CCSC1 (stereo not given) | 8.31%
CCN(CC)C(=O)CNC(=O)N1CCC(c2ccccc2)C1 (stereo not given) | 43.7%
O=C(N1CCCO1)[C@@]12CCO[C@@H]1CCN(C1CCCCC1)C2 | 13%
COCCn1ccc2c(C(=O)Nc3nc4c(s3)CCC4)cccc21 | 79.2%
CC(c1ccccc1F)N(C(=O)CSCC(N)=O)C1CC1 (stereo not given) | 35.9%
O[C@@H]1CN(c2cnc3ccccc3n2)CC[C@H]1c1ccc2c(c1)OCO2 | 60.1%
COCC(C)(C#N)NC(=O)c1cn(-c2cccc(Cl)c2F)nn1 (stereo not given) | 55.6%
Fc1ccccc1-c1noc2c1CN(CC1CC1)CC2 | 55.4%
COc1ccnc(NC(=O)c2cscc2C)c1 | -28.3%
c1ccc(OCc2nc(CNCCn3cccn3)cs2)cc1 | 1.95%
CO[C@@H]1CCN(Cc2c(C)noc2C)[C@@H]2CN(Cc3cccnc3)C[C@@H]21 | 22.6%
CCC(C)[C@H](NC(=O)c1cc(Br)ccc1-n1cnnn1)C(=O)OC (stereo not given in full) | 34.7%
CCC(C)[C@H](NC(=O)c1cc(F)ccc1-n1cnnn1)C(=O)OC (stereo not given in full) | 46.1%
COc1ccc(C(=O)C2CCCN(c3cc(C#N)ccn3)C2)cc1F (stereo not given) | 63%
Cn1ccnc1-c1cccc(NC(=O)NCCCO)c1 | 10%
CC(=O)N1CC2(CCN(c3ccc4ccccc4n3)CC2)CC1C(=O)O (stereo not given) | 44%
CC(C)Nc1nc(O)cc(C(C)n2ncc3ccccc3c2=O)n1 (stereo not given) | 29.9%
O=C(O)[C@@H]1CN(C(=O)Cc2ccccc2Cl)C[C@H]1C1CC1 | 79.2%
